These results are taken from PubChem BioAssay (NCATS).

Experiment [1] in a line: qHTS drug screen for cell cycle checkpoint inhibitors in PARPi-resistant BRCA-mutant ovarian cancer cell lines. (AID 1963452). As to conditions: PEO1/OlaR viability, CellTiter-Glo luminescence, 96 h; for Z-AUC: stronger effect = lower value. The method in brief: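 PEO1, PEO4 and PEO1/OlaR ovarian cancer cells, 600 per well, exposed 96 h at 37C to a dilution series. Viability read by CellTiter-Glo luminescence, normalized to DMSO and empty wells; activity summarized as Z-AUC.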

Experiment [2] can be described thus: qHTS profiling for inhibitors of Plasmodium falciparum proliferation (AID 504749; active = well fitted inhibition curve with a large enough effect;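 for activity, negative = inhibition: 0% = DMSO vehicle and full inhibition = artemisinin control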; for all read-outs here: nearly all actives have a fitted effect of over 60% in size). The note with it: P. falciparum in erythrocytes, SYBR Green DNA, 72 h; for activity, negative = inhibition: at 28.7 µM (top of the series). The method in brief: (§1)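 Infected RBCs, 0.3% parasitemia/2.5% Hct final; cpd 72 h, 37 C, 5% CO2; lysis buffer with saponin/triton/SYBR Green I, o/n RT dark; FI 485/535; norm. to artemisinin (0.29 uM) and DMSO.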

Experiment [3] has as its system 3D7. The description is as above. The note with it: P. falciparum in erythrocytes, SYBR Green DNA, 72 h; series mostly up to 28.7 µM. The method in brief:
as §1

Experiment [4] has as its system 7G8. The description is as above. As to conditions: P. falciparum in erythrocytes, SYBR Green DNA, 72 h; series mostly up to 28.7 µM. The method in brief: as §1
Experiment [5] relates to AA1029. The description is as above. As to conditions: P. falciparum in erythrocytes, SYBR Green DNA, 72 h; series mostly up to 28.7 µM. The method, boiled down: as §1
The subject of experiment [6] is AS120. The experiment is described as above. The note with it: P. falciparum in erythrocytes, SYBR Green DNA, 72 h; series mostly up to 28.7 µM. The method, boiled down: as §1
In experiment [7] the test system is ATS189. Described as above. The note with it: P. falciparum in erythrocytes, SYBR Green DNA, 72 h; series mostly up to 28.7 µM. The method, boiled down: as §1
Experiment [8] concerns ATS95. The experiment is described as above. As to conditions: P. falciparum in erythrocytes, SYBR Green DNA, 72 h. The method in brief: as §1
For experiment [9], the system named is C2A. The experiment is described as above. The note with it: P. falciparum in erythrocytes, SYBR Green DNA, 72 h; series mostly up to 28.7 µM. The method, boiled down:
as §1

The subject of experiment [10] is CP185. Described as above. The note with it: P. falciparum in erythrocytes, SYBR Green DNA, 72 h; series mostly up to 28.7 µM. The method, boiled down:
as §1

The mark [11] stands for this setting: measured here: PEO1 parental Z-AUC.

Inconclusive results are not listed. Calls of active or inactive are those of the source. Unless noted, calls come from the whole dose curve.
Potency is the fitted concentration of half-maximal effect.

Turning to `O=C(NC[C@H](O)CN1CCc2ccccc2C1)c1ccnc(NC2CCC2)c1`, the values for the Z-AUC in experiment [1], in [1] (setting [11]) and in experiment [1] (measured here: PEO4 Z-AUC) were -0.571 (inactive), -0.416 and -0.212, respectively.

With `Fc1ccc2[nH]ccc2c1-c1nc(N2CCOCC2)c2sc(CN3CCN(CC4CC4)CC3)cc2n1`, the figures for the Z-AUC in [1], in experiment [1] (setting [11]) and in experiment [1] (measured here: PEO4 Z-AUC) were -0.813 (inactive), -0.565 and -0.474, respectively.

As to `C=CC(=O)Nc1cccc(Nc2nc(Nc3ccc(NC4CN(CCF)C4)cc3OC)ncc2C(F)(F)F)c1`, the Z-AUC in [1] is 0.83 (inactive); in experiment [1] (setting [11]) it was 0.499; in experiment [1] (measured here: PEO4 Z-AUC), 0.584.

On to `Cn1ncc(Cl)c1-c1cc(C(=O)N[C@H](CN)Cc2ccc(F)c(F)c2)sc1Cl`, for which the figures for the Z-AUC in [1], in experiment [1] (setting [11]) and in experiment [1] (measured here: PEO4 Z-AUC) were 0.188 (inactive), 0.381 and -0.0194, respectively.

Consider `C=CCNC1=C2C[C@@H](C)C[C@H](OC)[C@H](O)[C@@H](C)/C=C(\C)[C@H](OC(N)=O)[C@@H](OC)/C=C\C=C(/C)C(=O)NC(=CC1=O)C2=O`, for which the Z-AUC in [1] was -0.418 (inactive); in experiment [1] (setting [11]), -0.98; in [1] (measured here: PEO4 Z-AUC) it was -0.867. For the same compound, the Potency in experiment [2] (parasite line A) was 1410 nM (active); in experiment [2] (parasite line B), 2240 nM (active); in [3] it was 2240 nM (active); in experiment [4] it was 447 nM (active); in experiment [5] it was 1410 nM (active); in [6] it was 1410 nM (active). The Potency in [7] was 2240 nM (active); in [8] it was 2000 nM (active); in experiment [9] it was 2000 nM (active); in experiment [10], 2510 nM (active).

Take `COc1ccc(Cl)c(Nc2ncnc3cc(OCC4CCN(C)CC4)c(OC)cc23)c1`: the Z-AUC in experiment [1] was -1.39 (inactive); in experiment [1] (setting [11]), -0.765; in experiment [1] (measured here: PEO4 Z-AUC) it was -1.02.

On to `Cc1cc(C(=O)Nc2cc(Oc3ccc4nc(NC(=O)C5CC5)cn4n3)ccc2C)n(C)n1`, for which the Z-AUC in [1] was -0.702 (inactive); in [1] (setting [11]) it was -1.33; in [1] (measured here: PEO4 Z-AUC), -1.31.

In the case of `COc1cc(S(C)(=O)=O)ccc1Nc1nc2ccc(-c3ccc(NC(=O)[C@H](C)c4ccc(F)cc4)cc3)cn2n1`, the figures for the Z-AUC in [1], in experiment [1] (setting [11]) and in [1] (measured here: PEO4 Z-AUC) were 0.76 (inactive), 0.0908 and 0.043, respectively.

Turning to `CCCCNc1ncc(-c2ccc(CN3CCOCC3)cn2)c(NC2CCC(O)CC2)n1` (stereo not given), the values for the Z-AUC in experiment [1], in [1] (setting [11]) and in [1] (measured here: PEO4 Z-AUC) were -1.2 (inactive), -1.14 and -0.666, respectively.

With `FC(F)(F)c1ccc(/C=C/c2nc(COc3ccc(CCCCn4ccnn4)cc3)co2)cc1`, the Potency in experiment [1] was 195 nM (active). Also, the results for the Z-AUC in experiment [1] (setting [11]) and in [1] (measured here: PEO4 Z-AUC) were -3.45 and -2.45, respectively.

As to `O=C(Nc1ccc2[nH]nc(-c3ccncc3)c2c1)[C@@H]1CCN(CC(=O)N2CCN(c3ccc(-c4ncccn4)cc3)CC2)C1`, the figures for the Z-AUC in experiment [1], in experiment [1] (setting [11]) and in experiment [1] (measured here: PEO4 Z-AUC) were -0.198 (inactive), -1.04 and -0.706, respectively.

Consider `Cn1ncc2cc(-c3cnc(N)c(Cl)c3N3CCC4(CCNC4=O)CC3)ccc21`, for which the Z-AUC was -0.513 (inactive) in experiment [1], -0.91 in experiment [1] (setting [11]) and -1.02 in experiment [1] (measured here: PEO4 Z-AUC).

As to `O=C(O)C1=CO[C@@H](O[C@@H]2O[C@H](CO)[C@@H](O)[C@H](O)[C@H]2O)[C@@H]2C(CO)=CC[C@H]12`, the figures for the Z-AUC in [1], in [1] (setting [11]) and in [1] (measured here: PEO4 Z-AUC) were 1.4 (inactive), 1.85 and 1.61, respectively.

For the compound `CCCc1cc(C)[nH]c(=O)c1CNC(=O)c1cc(-c2ccnc(N3CCN(C)CC3)c2)cc2c1cnn2C(C)C`, the Z-AUC in experiment [1] was -1.33 (inactive); in experiment [1] (setting [11]), -1.11; in experiment [1] (measured here: PEO4 Z-AUC) it was -1.01.

`C[C@@H]1CN(CC(=O)N2CC(C)(C)c3ncc(Cc4ccc(F)cc4)cc32)[C@@H](CN2CCOC[C@H]2C)CN1`: the Z-AUC in [1] was 1.68 (inactive); in experiment [1] (setting [11]), 0.908; in experiment [1] (measured here: PEO4 Z-AUC), 0.0229.

With `CCCOc1ccc2nc(NC(=O)OC)sc2c1`, the figures for the activity, negative = inhibition in experiment [2] (parasite line A) and in [2] (parasite line B) were -2.17% (inactive) and 4.31% (inactive), respectively. Further, the Potency result in experiment [3], in experiment [4], in experiment [5], in experiment [6], in experiment [7] and in experiment [9] was “inactive” each time. Also, the Potency result in experiment [10] was “inactive”.

Regarding `NCCOc1cc(C(=O)Nc2cc(OCCN)c3ccccc3n2)nc(C(=O)Nc2cc(OCCN)c3ccccc3n2)c1`, the Z-AUC was -0.0869 (inactive) in experiment [1], -0.747 in [1] (setting [11]) and -0.493 in experiment [1] (measured here: PEO4 Z-AUC).

With `COc1cc(N2CCC(N3CCN(C)CC3)CC2)ccc1Nc1ncc(Cl)c(Nc2ccccc2P(C)(C)=O)n1`, the Potency in [1] was 549 nM (active). Also, the results for the Z-AUC in experiment [1] (setting [11]) and in [1] (measured here: PEO4 Z-AUC) were -1.53 and -1.55, respectively.

Turning to `CN1CCN(C2CCN(C(=O)Nc3cc(Oc4ccc(NC(=O)C5(C(=O)Nc6ccc(F)cc6)CC5)c(F)c4)ccn3)CC2)CC1`, the Z-AUC is 0.53 (inactive) in experiment [1], 0.13 in [1] (setting [11]) and -0.114 in [1] (measured here: PEO4 Z-AUC).

`CCOc1cc(C(C)(C)C)ccc1C1=N[C@@](C)(c2ccc(Cl)cc2)[C@@](C)(c2ccc(Cl)cc2)N1C(=O)N1CCN(CC(=O)N2CCOCC2)CC1`: the Z-AUC in experiment [1] was -0.291 (inactive); in [1] (setting [11]), 0.35; in experiment [1] (measured here: PEO4 Z-AUC) it was 0.188.

Turning to `COc1cc(N2CCC(N)CC2)ccc1Nc1ncc(Cl)c(-c2c[nH]c3ccccc23)n1`, the results for the Z-AUC in experiment [1], in [1] (setting [11]) and in experiment [1] (measured here: PEO4 Z-AUC) were -1.17 (inactive), -1.5 and -2.07, respectively.

In the case of `O=C1NC(=O)C(c2cnc3ccccn23)=C1c1cn2c3c(cc(F)cc13)CN(C(=O)N1CCCCC1)CC2`, the Potency in experiment [1] was 174 nM (active). Further, the Z-AUC is -1.85 in experiment [1] (setting [11]) and -1.33 in [1] (measured here: PEO4 Z-AUC).

Take `CCN(c1cc(-c2ccc(CN3CCOCC3)cc2)cc(C(=O)NCc2c(C)cc(C)[nH]c2=O)c1C)C1CCOCC1`: the Z-AUC is 0.506 (inactive) in experiment [1], 0.489 in experiment [1] (setting [11]) and 0.0284 in experiment [1] (measured here: PEO4 Z-AUC).
